The values that follow come from PubChem BioAssay.

Calls of active or inactive are those of the source.

Assay [1] in a line: small molecules captured by biotinylated probe aFSTL3 – biochemical, small-molecule microarray, fluorescence 635/667, stem cell growth factor project, primary screen (AID 1064).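 Further: measures binding of the biotinylated anti-FSTL3 antibody to printed compounds.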 To be noted: higher = more signal.
Assay [2] can be described thus: binders from COS7 lysate, DM2A8 probe, primary screen, torsin A project, cell lysate, small-molecule microarray, fluorescence 635/667 (AID 1065). The following applies: higher = more signal, COS7 lysate expressing mutant human TOR1A.
Assay [3] can be described thus: small molecules captured by biotinylated probe aFGF2 – biochemical, small-molecule microarray, fluorescence 635/667, stem cell growth factor project, primary screen (AID 1067).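 Further: measures binding of biotinylated aFGF2 protein to printed compounds on slides; z-score merges feature fluorescence and signal-to-noise across triplicate slides.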 The following applies: higher = more signal.
Assay [4] can be described thus: small molecules captured by biotinylated probe aFGF10 – biochemical, small-molecule microarray, fluorescence 635/667, stem cell growth factor project, primary screen (AID 1071).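 Further: score merges 667 nm spot intensity and signal to noise from triplicate slides.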 The following applies: higher = more signal.
Assay [5] concerns the target Neurogenic locus notch homolog protein 2 (Homo sapiens) (UniProt Q04721). The assay is described as follows: small molecules binding Notch2 protein – biochemical, small-molecule microarray, 635 nm fluorescence, stem cell growth factors, primary screen (AID 1073). To be noted: higher = more signal.
Assay [6] concerns the target Pro-neuregulin-1, membrane-bound isoform (Homo sapiens) (UniProt Q02297). In words: small molecules binding neuregulin-1 protein – biochemical, small-molecule microarray, fluorescence 635/667, psychiatric disease protein project, primary screen (AID 1075).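 Further: score combines 667 nm spot fluorescence with signal to noise.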 To be noted: NRG1 binding, 635 nm fluorescence, higher = more signal.
The subject of assay [7] is Neuregulin-1 EGF-like domain. The assay is described as follows: small molecules binding NRG1 EGF domain – biochemical, small-molecule microarray, 635 nm fluorescence, primary screen (AID 1081).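 Further: binding of the protein to compounds printed on small-molecule microarray slides.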 To be noted: higher = more signal.
A short description of assay [8]: FRG1 expression reporter modulators in myotubes – cell-based, C2C12 myotubes, firefly/Renilla luciferase, luminescence, FRG1 inhibition for FSHD, primary screen (AID 1084). The following applies: FRG1 promoter luciferase, higher = more signal, called active from +8 up or from −8 down.
Assay [9] can be described thus: small molecules captured by biotinylated probe aFST – biochemical, small-molecule microarray, fluorescence 635/667, stem cell growth factor project, primary screen (AID 1086).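 Further: score merges 667 nm fluorescence with signal-to-noise of each printed compound spot.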 To be noted: higher = more signal.
Assay [10] is described as follows: binders of probe aHhip on microarray, primary screen, stem cell growth factor project, biochemical, small-molecule microarray, fluorescence 635/667 (AID 1087).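 Further: score merges spot fluorescence at 667nm with spot signal to noise ratio.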 To be noted: higher = more signal.
The test system of assay [11] is PRMT1 (protein arginine N-methyltransferase 1). The assay is described as follows: small molecules binding arginine methyltransferase PRMT1 – biochemical, small-molecule microarray, 635 nm fluorescence, primary screen (AID 1088).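 Further: binding of Prmt1 protein to compounds spotted on small-molecule microarray slides.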 The following applies: higher = more signal.
Assay [12] can be described thus: growth effects on S. cerevisiae YJM789 – YJM789 clinical isolate, OD600, 24 h, basal, primary screen (AID 1089).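 Further: growth of clinical yeast isolate S. cerevisiae YJM 789 seeded 1000 cells per well; test concentration not given here.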 The following applies: higher = more signal, called active from +8 up or from −8 down.
Assay [13] in a line: S. pombe growth modifiers, basal conditions – strain 972, OD600, 24 h, no modulator, primary screen (AID 1090).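 Further: basal condition with compound alone and no growth modifier present; test concentration not given here.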 To be noted: S. pombe 972 growth, higher = more signal, called active from +8 up or from −8 down.
The nature of assay [14]: budding yeast growth modifiers under rapamycin – strain BY4716, OD600, 96 h, primary screen (AID 1091). Further: test concentration not given here. To be noted: S. cerevisiae BY4716 + rapamycin, higher = more signal, called active from +8 up or from −8 down.
The target in assay [15] is Torsin-1A-interacting protein 2 (Homo sapiens) (UniProt Q8NFQ8). In words: small molecules binding lysate-expressed LULL1 – cell lysate, human LULL1 lysate, 635/667 nm fluorescence, primary screen (AID 1092).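 Further: probe is lysate of COS7 cells overexpressing human LULL1; score merges per-feature 667 nm fluorescence with signal-to-noise.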 The following applies: small-molecule microarray, hLULL1 lysate binding, 635 nm fluorescence; higher = more signal.
A short description of assay [16]: optical density change of DRC41 E. coli – strain DRC41, OD650, 24 h, E. coli filamentation project, primary screen (AID 1093).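 Further: MC1000 strain lacking acrAB efflux and sulA so SOS filamentation is blocked; test concentration not given here.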 To be noted: E. coli DRC41 growth, higher = more signal, called active from +8 up or from −8 down.
The nature of assay [17]: probe aLefty2 binding to arrayed compounds – biochemical, biotinylated probe, 635/667 nm fluorescence, primary screen (AID 1094).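 Further: score merges spot fluorescence near 667 nm with spot signal-to-noise ratio.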 To be noted: small-molecule microarray, higher = more signal.
In assay [18] the test system is Noggin (protein binding on small-molecule microarray). In words: small molecules binding Noggin protein – biochemical, 635/667 nm fluorescence, primary screen (AID 1095).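 Further: score merges 667 nm feature fluorescence with signal to noise over triplicate slides.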 To be noted: 635 nm fluorescence, higher = more signal.
For assay [19], the target named is Neurogenic locus notch homolog protein 3 (Homo sapiens) (UniProt Q9UM47). In words: small molecules binding NOTCH3 protein – biochemical, 635/667 nm fluorescence, primary screen (AID 1096). To be noted: small-molecule microarray, 635 nm fluorescence, higher = more signal.
Assay [20] in a line: probe aEGFR binding to arrayed compounds – biochemical, biotinylated probe, 635/667 nm fluorescence, primary screen (AID 1097).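 Further: probe is a biotinylated anti-EGFR antibody binding compounds printed on slides; score combines fluorescence near 667 nm and signal to noise of each spot.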 To be noted: small-molecule microarray, higher = more signal.

Sequence of Neurogenic locus notch homolog protein 3 (Homo sapiens) (Q9UM47 whole entry, looked up): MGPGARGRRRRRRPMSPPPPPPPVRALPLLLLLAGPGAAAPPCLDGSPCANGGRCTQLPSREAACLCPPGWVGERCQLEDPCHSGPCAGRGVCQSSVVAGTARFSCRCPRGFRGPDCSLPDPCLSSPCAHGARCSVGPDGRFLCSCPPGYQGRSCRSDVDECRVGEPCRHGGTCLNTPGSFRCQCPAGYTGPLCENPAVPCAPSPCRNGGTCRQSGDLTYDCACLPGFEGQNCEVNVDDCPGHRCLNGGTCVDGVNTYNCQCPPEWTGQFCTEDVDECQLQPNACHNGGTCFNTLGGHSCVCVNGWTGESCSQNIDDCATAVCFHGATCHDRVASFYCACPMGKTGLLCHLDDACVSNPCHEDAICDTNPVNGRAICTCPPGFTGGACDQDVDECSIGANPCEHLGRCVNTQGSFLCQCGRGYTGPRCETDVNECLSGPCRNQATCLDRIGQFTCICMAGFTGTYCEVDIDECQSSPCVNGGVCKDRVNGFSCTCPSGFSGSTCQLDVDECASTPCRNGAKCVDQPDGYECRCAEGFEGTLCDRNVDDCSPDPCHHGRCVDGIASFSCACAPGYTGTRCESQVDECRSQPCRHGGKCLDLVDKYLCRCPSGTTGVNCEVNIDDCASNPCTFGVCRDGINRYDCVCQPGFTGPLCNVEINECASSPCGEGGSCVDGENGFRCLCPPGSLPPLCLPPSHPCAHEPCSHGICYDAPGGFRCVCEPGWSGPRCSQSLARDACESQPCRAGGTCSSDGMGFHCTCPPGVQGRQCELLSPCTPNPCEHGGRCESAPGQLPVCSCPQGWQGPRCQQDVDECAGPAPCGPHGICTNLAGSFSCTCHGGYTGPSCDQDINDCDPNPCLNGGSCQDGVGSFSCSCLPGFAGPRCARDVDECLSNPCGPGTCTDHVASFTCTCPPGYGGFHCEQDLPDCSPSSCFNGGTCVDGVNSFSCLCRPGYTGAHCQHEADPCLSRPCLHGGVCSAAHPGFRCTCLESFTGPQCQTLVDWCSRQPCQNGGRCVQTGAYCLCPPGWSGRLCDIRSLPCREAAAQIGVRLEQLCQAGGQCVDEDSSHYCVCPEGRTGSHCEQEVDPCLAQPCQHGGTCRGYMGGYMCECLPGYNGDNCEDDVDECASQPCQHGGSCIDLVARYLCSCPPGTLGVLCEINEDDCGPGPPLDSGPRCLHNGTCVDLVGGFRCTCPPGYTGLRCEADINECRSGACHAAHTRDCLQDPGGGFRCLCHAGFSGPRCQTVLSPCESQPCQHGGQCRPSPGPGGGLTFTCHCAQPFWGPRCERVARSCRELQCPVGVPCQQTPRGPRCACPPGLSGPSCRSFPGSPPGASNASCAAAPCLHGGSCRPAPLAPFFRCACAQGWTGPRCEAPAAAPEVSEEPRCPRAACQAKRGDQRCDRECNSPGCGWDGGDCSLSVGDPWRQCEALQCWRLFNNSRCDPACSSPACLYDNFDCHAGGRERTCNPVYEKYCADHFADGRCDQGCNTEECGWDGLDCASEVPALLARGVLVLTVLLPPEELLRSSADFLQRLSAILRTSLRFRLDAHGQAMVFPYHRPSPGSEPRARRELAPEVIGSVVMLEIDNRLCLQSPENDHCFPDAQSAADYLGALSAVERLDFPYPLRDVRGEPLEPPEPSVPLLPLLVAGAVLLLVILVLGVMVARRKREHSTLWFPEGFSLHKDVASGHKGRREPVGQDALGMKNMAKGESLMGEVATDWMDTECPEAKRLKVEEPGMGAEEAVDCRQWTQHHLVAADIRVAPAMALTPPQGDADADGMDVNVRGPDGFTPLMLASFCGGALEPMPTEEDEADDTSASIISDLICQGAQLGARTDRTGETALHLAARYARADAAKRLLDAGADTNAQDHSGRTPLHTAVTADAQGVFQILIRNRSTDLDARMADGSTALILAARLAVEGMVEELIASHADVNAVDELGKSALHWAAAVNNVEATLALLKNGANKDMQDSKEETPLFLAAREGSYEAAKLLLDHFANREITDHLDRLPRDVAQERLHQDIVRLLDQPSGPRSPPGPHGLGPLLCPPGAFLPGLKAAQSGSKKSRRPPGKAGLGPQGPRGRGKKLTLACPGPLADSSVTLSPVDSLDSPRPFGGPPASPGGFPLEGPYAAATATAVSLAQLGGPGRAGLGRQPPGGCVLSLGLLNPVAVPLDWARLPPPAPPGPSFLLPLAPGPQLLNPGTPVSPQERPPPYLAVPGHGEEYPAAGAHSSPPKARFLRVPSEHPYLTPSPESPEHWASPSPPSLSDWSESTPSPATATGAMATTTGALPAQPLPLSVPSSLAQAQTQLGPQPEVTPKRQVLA
Sequence of Neurogenic locus notch homolog protein 2 (Homo sapiens) (Q04721 whole entry, looked up, canonical isoform): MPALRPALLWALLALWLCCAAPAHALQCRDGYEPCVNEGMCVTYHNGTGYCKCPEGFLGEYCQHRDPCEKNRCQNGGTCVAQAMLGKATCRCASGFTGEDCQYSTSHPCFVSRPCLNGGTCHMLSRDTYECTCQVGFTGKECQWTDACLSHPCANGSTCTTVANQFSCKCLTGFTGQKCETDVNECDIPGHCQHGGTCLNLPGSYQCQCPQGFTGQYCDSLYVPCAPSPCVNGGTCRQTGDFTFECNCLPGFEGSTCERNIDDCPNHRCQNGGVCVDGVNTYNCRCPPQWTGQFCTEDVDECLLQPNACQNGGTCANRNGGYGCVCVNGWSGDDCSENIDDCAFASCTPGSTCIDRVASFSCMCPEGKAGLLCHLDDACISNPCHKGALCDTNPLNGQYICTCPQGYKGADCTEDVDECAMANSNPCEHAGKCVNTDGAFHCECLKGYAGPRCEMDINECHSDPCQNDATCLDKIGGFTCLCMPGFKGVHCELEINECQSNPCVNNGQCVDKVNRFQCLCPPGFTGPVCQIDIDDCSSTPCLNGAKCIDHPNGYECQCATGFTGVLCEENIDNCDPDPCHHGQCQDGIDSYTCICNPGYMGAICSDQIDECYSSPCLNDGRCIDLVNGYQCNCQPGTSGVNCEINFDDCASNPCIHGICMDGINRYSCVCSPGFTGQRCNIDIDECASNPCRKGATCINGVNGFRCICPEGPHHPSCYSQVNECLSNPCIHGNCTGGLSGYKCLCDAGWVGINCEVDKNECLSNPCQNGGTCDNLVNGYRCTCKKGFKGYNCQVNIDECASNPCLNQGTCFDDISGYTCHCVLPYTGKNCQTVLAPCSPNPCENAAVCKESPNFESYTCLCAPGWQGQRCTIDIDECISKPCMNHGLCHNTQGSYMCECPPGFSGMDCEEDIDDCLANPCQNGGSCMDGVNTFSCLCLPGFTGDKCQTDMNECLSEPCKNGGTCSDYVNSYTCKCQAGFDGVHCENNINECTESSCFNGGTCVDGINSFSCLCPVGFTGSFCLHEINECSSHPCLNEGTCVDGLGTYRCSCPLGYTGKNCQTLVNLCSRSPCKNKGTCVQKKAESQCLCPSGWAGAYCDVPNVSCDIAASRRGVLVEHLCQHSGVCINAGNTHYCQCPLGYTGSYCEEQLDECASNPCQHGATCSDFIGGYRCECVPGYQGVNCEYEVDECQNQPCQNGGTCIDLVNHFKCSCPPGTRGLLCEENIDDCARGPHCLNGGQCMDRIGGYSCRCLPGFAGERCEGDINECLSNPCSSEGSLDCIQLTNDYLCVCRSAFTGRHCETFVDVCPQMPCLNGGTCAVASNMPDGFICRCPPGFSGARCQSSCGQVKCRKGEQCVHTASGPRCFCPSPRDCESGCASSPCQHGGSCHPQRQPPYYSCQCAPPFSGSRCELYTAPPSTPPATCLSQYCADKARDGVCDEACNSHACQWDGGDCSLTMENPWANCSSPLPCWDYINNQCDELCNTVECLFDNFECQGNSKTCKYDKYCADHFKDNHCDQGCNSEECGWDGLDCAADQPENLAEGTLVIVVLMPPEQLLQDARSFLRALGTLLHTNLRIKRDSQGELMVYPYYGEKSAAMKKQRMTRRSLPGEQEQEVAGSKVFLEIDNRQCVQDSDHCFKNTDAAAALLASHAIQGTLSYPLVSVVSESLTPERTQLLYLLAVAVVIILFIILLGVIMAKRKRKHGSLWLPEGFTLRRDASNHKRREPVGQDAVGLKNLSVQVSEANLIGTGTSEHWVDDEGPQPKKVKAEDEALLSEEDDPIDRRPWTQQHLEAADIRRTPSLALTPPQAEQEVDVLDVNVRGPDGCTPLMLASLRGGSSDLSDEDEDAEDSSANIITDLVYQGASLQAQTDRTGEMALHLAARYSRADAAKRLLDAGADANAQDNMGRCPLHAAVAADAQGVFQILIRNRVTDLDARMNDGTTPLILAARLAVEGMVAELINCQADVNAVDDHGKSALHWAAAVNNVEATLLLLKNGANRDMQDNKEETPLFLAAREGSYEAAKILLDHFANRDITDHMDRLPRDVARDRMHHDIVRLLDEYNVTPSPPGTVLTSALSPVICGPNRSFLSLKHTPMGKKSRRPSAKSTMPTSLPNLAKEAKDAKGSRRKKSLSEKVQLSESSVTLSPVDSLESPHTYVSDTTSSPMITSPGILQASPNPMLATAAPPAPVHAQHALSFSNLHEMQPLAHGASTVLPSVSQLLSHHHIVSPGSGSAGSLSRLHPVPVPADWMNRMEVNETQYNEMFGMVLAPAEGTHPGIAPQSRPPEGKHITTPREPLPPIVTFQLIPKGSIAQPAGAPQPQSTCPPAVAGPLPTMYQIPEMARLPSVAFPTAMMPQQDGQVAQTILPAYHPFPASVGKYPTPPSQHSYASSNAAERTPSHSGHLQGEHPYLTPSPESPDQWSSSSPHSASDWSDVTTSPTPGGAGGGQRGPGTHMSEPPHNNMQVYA

As to `C=C(C)C1CCC(C(O)C2C=CC3C(=O)N(C)C(=O)C3N2N2CCCCC2)CC1` (stereo not given), the composite z-score is 0.207 in [1]; -0.222 in assay [2]; 0.118 in assay [3]; 0.82 in assay [4]; 1.62 in assay [5]; 1.45 in assay [6]. For the same compound, the composite z-score in assay [7] was determined as 1.24; in [9], 1.23; in [10], 0.134; in assay [11], 1.53; in [15], 3.04; in assay [17] it was 0.398. Besides, the composite z-score in assay [18] worked out at 0.758; in [19], 1.04; in assay [20], 0.368. Moreover, the z-score in assay [8] was 1.17 (inactive); in assay [12], 1.26 (inactive); in [13], 0.642 (inactive); in assay [14] it was 2.25 (inactive); in assay [16] it was -0.867 (inactive).
For `Cc1ccc(S[C@]2(C(=O)O)CC(=O)N(C3Cc4ccccc4C3)[C@@H]2c2ccc(CO)cc2)cc1`, the composite z-score in assay [1] is 0.377; in assay [2] it was 0.477; in assay [3], 0.0015; in [4], -0.179; in assay [5] it was -0.267; in assay [6], 0.915. Also, the composite z-score in assay [7] was 0.184; in assay [9] it was -0.117; in assay [10] it was -0.134; in assay [11] it was 1.04; in [15] it was 2.98; in assay [17], 0.126. The composite z-score in assay [18] is -0.98; in assay [19], -0.472; in assay [20], -0.185. For the same compound, the z-score in [8] was 0.177 (inactive); in assay [12], 0.137 (inactive); in assay [13], -1.36 (inactive); in assay [14], 0.448 (inactive); in assay [16] it was 0.618 (inactive).
Regarding `C=C(COC)/C(=C/C[C@H](OC(=O)c1ccncc1)c1ccccc1OCCO)c1cnc2ccccc2c1`, the composite z-score in assay [1] is -0.776; in [2], 0.171; in assay [3] it was -0.0524; in [4], 1.18; in assay [5], 1.34; in [6] it was 1.47. Moreover, the composite z-score in [7] was 1.24; in [9], 1.07; in assay [10], -0.242; in assay [11], 1.54; in assay [15], 2.94; in assay [17], -0.345. In addition, the composite z-score in [18] came to 1.44; in assay [19], 1.02; in [20], 0.0024. For the same compound, the z-score was 1.01 (inactive) in [8]; -1.77 (inactive) in assay [12]; -0.997 (inactive) in [13]; -0.252 (inactive) in [14]; 0.395 (inactive) in [16].
Take `C=CC[C@]1(C(=O)O)COC(c2ccc(OCCCO)cc2)=N1`: the composite z-score is -0.151 in [1]; 0.273 in assay [2]; -0.0538 in assay [3]; -0.114 in assay [4]; 0.675 in [5]; 1.79 in assay [6]. For the same compound, the composite z-score in assay [7] is 1.07; in assay [9] it was 0.403; in [10] it was -0.249; in assay [11], 0.262; in assay [15], 3.36; in assay [17], -0.0784. Moreover, the composite z-score in [18] was 0.253; in assay [19], 0.0614; in [20] it was -0.0828. For the same compound, the z-score is 0.519 (inactive) in [8]; -0.396 (inactive) in assay [12]; -0.636 (inactive) in [13]; -0.581 (inactive) in assay [14]; -0.204 (inactive) in [16].
Turning to `O=C1NC(=O)C2C1C=CC(C(O)c1cccc3ccccc13)N2Nc1ccc(Cl)cc1Cl` (stereo not given), the composite z-score is 0.475 in assay [1]; -0.974 in assay [2]; -0.0752 in assay [3]; 0.51 in assay [4]; 1.49 in assay [5]; 1.53 in [6]. Moreover, the composite z-score in assay [7] is 1; in assay [9], 1.34; in [10] it was -0.0994; in assay [11] it was 0.811; in [15] it was 3.04; in assay [17], 0.162. The figures for the composite z-score in [18], in assay [19] and in assay [20] were -0.339, 1.04 and 0.131, respectively. The z-score was -0.716 (inactive) in assay [8]; -1.94 (inactive) in assay [12]; -0.615 (inactive) in assay [13]; 2.56 (inactive) in [14]; -1.43 (inactive) in assay [16].
